The source of these data is PubChem BioAssay AID624138 (Broad Institute, 2012).

Each structure is given as a SMILES string. Hit rate of the full screen: of about 17,000 compounds, about 35 (0.2%) were called active.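 How the source made its calls: active means compounds whose four printed spots each show fluorescence over background unusually high for their array block, chance value under 7%; inactive means the rest.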 The sample as a whole holds a higher share of actives than the screen did.

Sequence of Signal transducer and activator of transcription 3 (Homo sapiens) (P40763 whole entry, looked up): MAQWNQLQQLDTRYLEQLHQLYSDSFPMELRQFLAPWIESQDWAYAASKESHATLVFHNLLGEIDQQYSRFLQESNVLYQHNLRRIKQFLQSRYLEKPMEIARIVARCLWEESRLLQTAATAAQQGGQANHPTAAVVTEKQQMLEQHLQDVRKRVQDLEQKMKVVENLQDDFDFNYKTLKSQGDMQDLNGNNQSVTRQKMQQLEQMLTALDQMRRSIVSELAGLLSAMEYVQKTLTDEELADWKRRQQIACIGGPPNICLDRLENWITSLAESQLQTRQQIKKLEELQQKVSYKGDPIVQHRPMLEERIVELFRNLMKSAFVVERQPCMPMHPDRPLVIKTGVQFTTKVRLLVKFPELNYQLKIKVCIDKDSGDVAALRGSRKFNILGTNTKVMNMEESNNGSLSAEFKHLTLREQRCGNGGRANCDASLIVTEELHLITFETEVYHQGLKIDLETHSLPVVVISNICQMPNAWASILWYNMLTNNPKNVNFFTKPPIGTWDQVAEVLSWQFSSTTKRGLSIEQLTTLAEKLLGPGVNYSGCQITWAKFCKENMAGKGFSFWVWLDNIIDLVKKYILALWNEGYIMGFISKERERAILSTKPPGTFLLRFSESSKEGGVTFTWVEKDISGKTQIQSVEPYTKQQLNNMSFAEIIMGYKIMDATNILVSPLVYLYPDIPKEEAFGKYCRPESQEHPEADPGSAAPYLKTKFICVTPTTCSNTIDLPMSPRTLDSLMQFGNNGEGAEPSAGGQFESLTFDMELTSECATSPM

The test addresses Signal transducer and activator of transcription 3 (Homo sapiens) (UniProt P40763). Put plainly: STAT3 binders, primary screen, biochemical, small molecule microarray, single point, set 2 (AID 624138). The note with it: His-STAT3 binding, anti-His fluorescence.
With `c1cncc(CNCCc2c[nH]c3ccccc23)c1`, the outcome was active.

For `COc1ccc2[nH]cc(CCNCc3ccc(Br)cc3)c2c1`, the result was inactive.

`Cc1ccc(OC(=O)N(C)C[C@@H]2OCc3cnnn3CCCC(=O)N([C@H](C)CO)C[C@@H]2C)cc1`: the call was inactive.

As to `C[C@H]1CCC/C=C/C2C[C@H](O)C[C@H]2[C@H](O)/C=C\C(=O)O1` (stereo not given in full), the call was inactive.

Turning to `CC(=O)c1c(O)c(C)c(O)c(Cc2c(O)c3c(c(C(=O)/C=C/c4ccccc4)c2O)OC(C)(C)C=C3)c1O`, the result was inactive.
